# Compound activity: PubChem BioAssay, National Center for Advancing Translational Sciences (NCATS)
# Shown are actives, neighbours in structure and some others; about 1.8% of the full set was active somewhere.
# HttQ103 aggreg – inhibitors of mutant huntingtin aggregate formation in PC12 cells. PC12 HttQ103-GFP aggregates, Acumen cytometry, 40 h. Potency, µM (titrated, usually from 46.1 µM), most hits filed as inhibitors. actives 1.1% (n = 220,000); further: nearly all actives have a fitted effect of over 60% in size
#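 PC12/HTTQ103-GFP, ecdysone-inducible; teb 100 nM; cpd qHTS titration; GFP aggregates read on laser cytometer, Ex 488/Em 500-530 nm.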
# HTT cytoprotect – Huntington cell model cytoprotection by ATP luminescence; Potency, µM (series often up to 56.4 µM), actives largely listed as activators; PC12 HTT-Q103 induced, cytoprotection, ATP luminescence, 40 h; actives 0.14% (n = 230,000); further: nearly all actives have a fitted effect of over 45% in size
#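 Stable PC12 Q103-GFP cells in serum-supplemented, phenol red-free DMEM; induction by tebufenozide at 100 nM final; compound dose series; cell viability quantified luminescently from ATP.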
# JMJD2E inh – JMJD2E (human) inhibition; JMJD2E catalytic domain, FDH-coupled NADH fluorescence (FDH is formaldehyde dehydrogenase); Potency, µM (doses to about 57.1 µM), most hits filed as inhibitors; actives 1.6% (n = 230,000); active means well fitted inhibition curve with a large enough effect, not every such curve was filed as active; inconclusive means small, poorly fitted or top-dose-only effect, or another doubt; inactive means no such curve, though single readings can be large or run the other way; further: nearly all actives have a fitted effect of over 50% in size
# Target sequence (B2RXH2 1-337 limits assumed): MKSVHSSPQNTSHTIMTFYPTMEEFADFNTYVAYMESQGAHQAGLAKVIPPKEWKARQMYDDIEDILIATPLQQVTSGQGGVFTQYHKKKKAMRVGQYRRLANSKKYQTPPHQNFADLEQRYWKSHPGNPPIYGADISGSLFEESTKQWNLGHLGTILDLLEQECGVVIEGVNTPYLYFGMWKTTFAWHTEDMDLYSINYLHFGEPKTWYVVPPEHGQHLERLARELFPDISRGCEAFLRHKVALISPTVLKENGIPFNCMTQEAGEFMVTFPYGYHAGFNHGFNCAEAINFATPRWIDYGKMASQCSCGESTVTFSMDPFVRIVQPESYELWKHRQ
# L3MBTL1 block – inhibitors of human L3MBTL1; Q9Y468; AlphaScreen L3MBTL1–H3K9me1 peptide binding; Potency, µM (top dose mostly 57.1 µM), actives largely listed as inhibitors; actives 0.66% (n = 230,000); AID 485360; further: nearly all actives have a fitted effect of over 60% in size
#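 AlphaScreen assay: L3MBTL1 (50 nM final) was preincubated 30 min at room temperature with biotinylated H3(1-15)K9me1 peptide (75 nM final), then 30 min with library compounds; streptavidin donor and nickel chelate acceptor beads (10 ug/mL final) added, 30 min dark.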
# Hits are given with their value; . = inactive; ? = inconclusive; / = no result shown; [ ] = remark or other dose. Unless noted, the call rests on the fitted dose curve; in most records, active means well fitted curve in the direction sought with a large enough effect; inconclusive means small, poorly fitted or top-dose-only effect, or another doubt; inactive means no such curve, though single readings can be large; an effect the other way counts as inactive or inconclusive.
SMILES,HttQ103 aggreg,HTT cytoprotect,JMJD2E inh,L3MBTL1 block
C[C@@H]1O[C@@H](O[C@H]2C[C@@H](O)[C@]3(CO)[C@@H]4[C@@H](O)C[C@]5(C)[C@H]([C@@H]6COC(=O)C6)CC[C@@]5(O)[C@H]4CC[C@@]3(O)C2)[C@H](O)[C@H](O)[C@@H]1O,/,.[1.9 µM],/,/
N#CC(C#N)=Cc1ccc(C=C(C#N)C#N)cc1,.[9.22 µM],.[10 µM],16µM,.
CNc1cc(Cl)c2nonc2c1[N+](=O)[O-],6.3µM,.,.,.
O=C(COc1ccc2ccccc2c1)N1CCN(Cc2c[nH]c3ccccc23)CC1,10µM,.[10 µM],?,.
ClC(Cl)C(Cl)Cl,/,.,/,/
CC(=O)N1C[C@@H]2C[C@H](C1)c1cccc(=O)n1C2,/,.,/,/
O=C(CN1C(=O)CN=C(c2ccccc2)c2ccccc21)NCc1ccco1,.,.[10 µM],.,20µM
COC(=O)c1ccc(COc2cc(C)cc3oc(=O)c4c(c23)CCCC4)o1,.,.[10 µM],?,.
C[n+]1c2cc(N)ccc2cc2ccc(N)cc21,10µM,.,?,/
CN1/C(=C\C=C\C2=[N+](C)c3ccc4ccccc4c3C2(C)C)C(C)(C)c2ccccc21,2.82µM,.,.,15.8µM
CCCCCCCSc1cc(OC)c(CCN(C)C)cc1OC,10µM,.,.,?
O=C(N/N=C/c1c(O)n(-c2ccccc2)c(=O)[nH]c1=O)c1ccncc1,.,/,?,.
Cc1ccc(N2C(=O)NC(=O)/C(=C/c3ccc(OC(=O)c4cccs4)cc3)C2=O)cc1,.,.,20µM,.
Nc1ccc([As](=O)(O)O)cc1,.,.,13µM,.
CCCN1CCc2cccc3c2[C@@H]1Cc1ccc(O)c(O)c1-3,/,.[1.9 µM],/,/
Cc1ccc(-n2c(C)cc(/C=C3/C(=O)NC(=O)N(Cc4ccco4)C3=O)c2C)cc1,.,.[10 µM],.,?
Nc1ncnc2c1ncn2[C@@H]1O[C@@H](COP(=O)(O)CP(=O)(O)OP(=O)(O)O)[C@H](O)[C@@H]1O,/,.[1.9 µM],/,/
CN1C(=O)C(=Cc2ccccc2Oc2ccc(Cl)cc2)C(=O)N(C)C1=O,.,.[10 µM],.,.
C[n+]1c(-c2ccccc2)cc(CCCCc2cc(-c3ccccc3)[n+](C)c(-c3ccccc3)c2)cc1-c1ccccc1,22µM,.[10 µM],?,.
C=C[C@@H]1CN2CC[C@H]1C[C@H]2[C@@H](O)c1ccnc2ccccc12,/,.,/,/
CCCN1CC[C@@H]2c3cc(O)ccc3CC[C@H]21,/,.[1.9 µM],/,/
CC1CCN(S(=O)(=O)c2ccc(NN=C(C#N)C#N)cc2)CC1,16µM,.,.,/
CCN1C[C@@]2(C)CC[C@H](O)[C@@]34[C@@H]5C[C@H]6[C@H](O)[C@@H]5[C@](O)(C[C@@H]6OC)[C@H](C[C@@H]23)[C@H]14,/,.,/,/
O=C(O)CC1OCC=C2CN3CCC45C6=CC(=O)C(=O)C([N+](=O)[O-])=C6NC4C1C2CC35 (configuration not stated),.[9.22 µM],.[10 µM],0.063µM,25µM
CN1CCN(c2ccc([N+](=O)[O-])c3no[n+]([O-])c23)CC1,?,.[10 µM],14µM,/
SMILES,HttQ103 aggreg,HTT cytoprotect,JMJD2E inh,L3MBTL1 block
CN1CC[C@@]2(C)c3cc(OC(=O)Nc4ccccc4)ccc3N(C)[C@@H]12,/,.,/,/
O=c1cc(CO)occ1O,.,.,25µM,/
COc1cc([C@@H](O)CN)ccc1O,/,.[1.9 µM],/,/
COc1cc(O)c(C(=O)O)c(-c2cc(O)c(O)cc2C)c1,.[9.22 µM],.[10 µM],14µM,/
CC1CCC/C=C/C2CC(O)CC2C(O)/C=C/C(=O)O1 (configuration not stated),1µM,.,.,/
Oc1ccc2c3c1O[C@@H]1[C@@H](O)CC[C@]4(O)[C@H](C2)N(CC2CCC2)CC[C@@]314,/,.[1.9 µM],/,/
CSc1ncc(/C=C2/C(=O)NC(=O)N(C)C2=O)cn1,.,.,25.1µM,.
CC1(C)Cc2c(sc3nc4n(-c5ccccc5)c(=O)c(CCC(=O)O)nn4c(=O)c23)CO1,.[9.22 µM],.[10 µM],32µM,.
O=C1NC(=O)N(Cc2ccccc2)C(=O)/C1=C\C=C\c1ccco1,?,.,.,/
COc1ccc(OC)c(N2C(=O)NC(=O)/C(=C/c3ccc([N+](=O)[O-])s3)C2=O)c1,?,.,25µM,/
Nc1ccc2ccccc2c1,/,.,/,/
COc1ccc(CNCCc2c[nH]c3ccccc23)c(OC)c1OC,/,/,/,.
CN1CC[C@@]2(C)c3cc(O)ccc3N(C)[C@@H]12,/,.[1.9 µM],6.3µM,/
N#C/C(=C\c1ccc(O)c(O)c1)C(=O)NCCCNC(=O)/C(C#N)=C/c1ccc(O)c(O)c1,/,.[1.9 µM],3.5µM,/
CC(=O)Oc1c2c(c(CC=C(C)C)c3c1C(=O)C1=CC4CC5C(C)(C)OC(C/C=C(\C)C(=O)O)(C4=O)[C@]15O3)OC(C)(CCC=C(C)C)C=C2 (some centres not stated),/,/,.,/
